From the supplement of paper PMC10849652
The full data set covers some 7,900 targets. This sample favours those with a hit. About 0.6% of all pairs of compound and target were hits.

Each target was assayed with NCC(=O)Nc1ccc(-n2nc(C(F)(F)F)cc2-c2ccc3c(ccc4ccccc43)c2)cc1 (assay: log2 fold change, soluble protein after heating vs DMSO (PISA); higher = thermal stabilisation; K562 cells, 10 uM, 30 min; active = over 0.2 and 3.5 SD of the protein, either way, in both replicates (recomputed)).
Outline: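 For each measurement, 10 μM compound was applied for 30 min to K562 cells at 2×10^6 cells/mL. Aliquots were heated for 3 min across 48°C-58°C, pooled, and extracted in PBS with 0.5% NP-40 at 4°C; the supernatant after 21,000xg for 90 min was soluble protein. This was quantified by TMTpro 16plex LC-MS/MS with channel sums equalised, and thermal stability was reported relative to control samples from duplicates, on a log2 fold-change scale.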

Chain of UniProt Q99627 (Q99627 whole entry, looked up): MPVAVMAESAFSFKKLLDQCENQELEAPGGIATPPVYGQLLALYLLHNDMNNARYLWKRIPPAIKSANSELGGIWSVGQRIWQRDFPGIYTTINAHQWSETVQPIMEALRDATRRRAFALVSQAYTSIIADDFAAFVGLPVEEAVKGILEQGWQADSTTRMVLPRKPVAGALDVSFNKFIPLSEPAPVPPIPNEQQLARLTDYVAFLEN
Chain of UniProt P83916 (P83916 whole entry, looked up): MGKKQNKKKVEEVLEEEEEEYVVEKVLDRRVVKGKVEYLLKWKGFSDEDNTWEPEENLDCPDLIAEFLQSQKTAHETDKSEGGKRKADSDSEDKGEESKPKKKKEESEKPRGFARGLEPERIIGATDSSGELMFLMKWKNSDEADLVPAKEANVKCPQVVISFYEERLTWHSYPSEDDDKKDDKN
Chain of UniProt Q9UNS2 (Q9UNS2 whole entry, looked up): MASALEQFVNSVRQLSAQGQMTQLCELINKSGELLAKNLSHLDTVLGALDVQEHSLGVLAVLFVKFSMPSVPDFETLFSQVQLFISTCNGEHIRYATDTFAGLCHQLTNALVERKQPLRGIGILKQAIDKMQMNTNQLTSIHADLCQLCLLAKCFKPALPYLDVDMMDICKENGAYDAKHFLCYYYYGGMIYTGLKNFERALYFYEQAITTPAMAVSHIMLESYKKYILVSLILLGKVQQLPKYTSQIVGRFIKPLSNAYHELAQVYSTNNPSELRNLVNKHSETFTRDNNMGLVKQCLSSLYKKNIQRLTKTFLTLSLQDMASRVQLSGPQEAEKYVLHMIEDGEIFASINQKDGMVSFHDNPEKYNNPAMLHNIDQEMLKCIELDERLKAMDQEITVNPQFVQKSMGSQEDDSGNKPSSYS
Chain of UniProt Q14839 (Q14839 whole entry, looked up): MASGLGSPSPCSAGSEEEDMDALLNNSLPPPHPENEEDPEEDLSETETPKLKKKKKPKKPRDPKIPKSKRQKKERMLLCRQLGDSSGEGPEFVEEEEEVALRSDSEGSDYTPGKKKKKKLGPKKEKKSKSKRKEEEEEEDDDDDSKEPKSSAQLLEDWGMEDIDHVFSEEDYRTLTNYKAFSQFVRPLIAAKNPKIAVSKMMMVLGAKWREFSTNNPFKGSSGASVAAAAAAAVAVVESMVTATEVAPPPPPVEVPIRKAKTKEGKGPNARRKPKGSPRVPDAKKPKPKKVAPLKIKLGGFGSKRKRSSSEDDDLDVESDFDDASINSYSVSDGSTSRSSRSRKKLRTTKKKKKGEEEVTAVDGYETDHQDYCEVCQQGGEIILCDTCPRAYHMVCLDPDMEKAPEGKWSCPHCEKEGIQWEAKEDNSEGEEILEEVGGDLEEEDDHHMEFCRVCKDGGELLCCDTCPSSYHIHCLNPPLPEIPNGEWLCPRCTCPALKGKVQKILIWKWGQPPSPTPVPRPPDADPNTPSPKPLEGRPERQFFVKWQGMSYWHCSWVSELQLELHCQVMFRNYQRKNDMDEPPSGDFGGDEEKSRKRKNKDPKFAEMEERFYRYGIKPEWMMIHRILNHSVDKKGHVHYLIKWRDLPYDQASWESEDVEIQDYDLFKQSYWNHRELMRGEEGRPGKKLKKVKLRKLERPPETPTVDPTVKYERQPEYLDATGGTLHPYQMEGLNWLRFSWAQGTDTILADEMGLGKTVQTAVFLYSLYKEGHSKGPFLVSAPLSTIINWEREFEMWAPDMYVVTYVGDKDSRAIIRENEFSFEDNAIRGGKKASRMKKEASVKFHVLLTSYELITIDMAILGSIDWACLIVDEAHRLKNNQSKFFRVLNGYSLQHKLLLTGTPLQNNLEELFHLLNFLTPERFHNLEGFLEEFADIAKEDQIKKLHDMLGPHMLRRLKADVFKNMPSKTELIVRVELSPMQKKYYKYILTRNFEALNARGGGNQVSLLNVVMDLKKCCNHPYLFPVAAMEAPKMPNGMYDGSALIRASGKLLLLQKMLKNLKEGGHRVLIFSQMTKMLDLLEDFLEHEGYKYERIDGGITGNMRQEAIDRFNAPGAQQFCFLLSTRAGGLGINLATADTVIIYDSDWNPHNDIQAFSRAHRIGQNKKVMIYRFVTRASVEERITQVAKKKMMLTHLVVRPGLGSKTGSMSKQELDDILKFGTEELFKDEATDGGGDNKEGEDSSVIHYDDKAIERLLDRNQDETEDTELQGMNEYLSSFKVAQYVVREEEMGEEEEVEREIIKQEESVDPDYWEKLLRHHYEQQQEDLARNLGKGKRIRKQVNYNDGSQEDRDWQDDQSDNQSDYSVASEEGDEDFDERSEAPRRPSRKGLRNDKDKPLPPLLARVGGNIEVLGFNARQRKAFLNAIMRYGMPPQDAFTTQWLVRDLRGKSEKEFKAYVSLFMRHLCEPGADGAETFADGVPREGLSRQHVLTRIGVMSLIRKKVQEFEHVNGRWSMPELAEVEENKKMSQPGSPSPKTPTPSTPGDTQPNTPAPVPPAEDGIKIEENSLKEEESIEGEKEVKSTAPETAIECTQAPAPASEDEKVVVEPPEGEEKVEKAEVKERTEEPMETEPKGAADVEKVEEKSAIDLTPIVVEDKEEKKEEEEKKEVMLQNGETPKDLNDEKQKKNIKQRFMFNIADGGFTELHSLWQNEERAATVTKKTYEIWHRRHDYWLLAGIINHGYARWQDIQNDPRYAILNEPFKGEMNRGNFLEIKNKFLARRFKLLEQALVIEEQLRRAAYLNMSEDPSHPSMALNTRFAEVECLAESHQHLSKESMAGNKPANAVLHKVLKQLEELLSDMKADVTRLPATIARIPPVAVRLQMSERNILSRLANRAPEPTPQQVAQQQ
Chain of UniProt Q9NZN8 (Q9NZN8 whole entry, looked up): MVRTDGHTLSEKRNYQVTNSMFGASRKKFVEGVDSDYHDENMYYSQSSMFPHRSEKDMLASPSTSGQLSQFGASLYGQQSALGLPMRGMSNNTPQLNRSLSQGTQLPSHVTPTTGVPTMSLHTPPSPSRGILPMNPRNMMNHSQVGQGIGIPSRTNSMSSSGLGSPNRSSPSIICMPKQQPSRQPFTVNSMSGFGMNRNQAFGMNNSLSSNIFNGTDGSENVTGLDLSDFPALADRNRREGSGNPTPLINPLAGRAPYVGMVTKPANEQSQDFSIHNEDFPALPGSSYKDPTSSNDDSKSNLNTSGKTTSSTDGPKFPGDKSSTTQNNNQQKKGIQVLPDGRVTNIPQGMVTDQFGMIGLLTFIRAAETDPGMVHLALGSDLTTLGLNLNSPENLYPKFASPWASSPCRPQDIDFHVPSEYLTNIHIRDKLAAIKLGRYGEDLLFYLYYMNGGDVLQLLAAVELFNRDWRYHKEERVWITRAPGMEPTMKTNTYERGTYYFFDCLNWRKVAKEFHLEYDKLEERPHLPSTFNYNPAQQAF
Chain of UniProt Q8N163 (Q8N163 whole entry, looked up): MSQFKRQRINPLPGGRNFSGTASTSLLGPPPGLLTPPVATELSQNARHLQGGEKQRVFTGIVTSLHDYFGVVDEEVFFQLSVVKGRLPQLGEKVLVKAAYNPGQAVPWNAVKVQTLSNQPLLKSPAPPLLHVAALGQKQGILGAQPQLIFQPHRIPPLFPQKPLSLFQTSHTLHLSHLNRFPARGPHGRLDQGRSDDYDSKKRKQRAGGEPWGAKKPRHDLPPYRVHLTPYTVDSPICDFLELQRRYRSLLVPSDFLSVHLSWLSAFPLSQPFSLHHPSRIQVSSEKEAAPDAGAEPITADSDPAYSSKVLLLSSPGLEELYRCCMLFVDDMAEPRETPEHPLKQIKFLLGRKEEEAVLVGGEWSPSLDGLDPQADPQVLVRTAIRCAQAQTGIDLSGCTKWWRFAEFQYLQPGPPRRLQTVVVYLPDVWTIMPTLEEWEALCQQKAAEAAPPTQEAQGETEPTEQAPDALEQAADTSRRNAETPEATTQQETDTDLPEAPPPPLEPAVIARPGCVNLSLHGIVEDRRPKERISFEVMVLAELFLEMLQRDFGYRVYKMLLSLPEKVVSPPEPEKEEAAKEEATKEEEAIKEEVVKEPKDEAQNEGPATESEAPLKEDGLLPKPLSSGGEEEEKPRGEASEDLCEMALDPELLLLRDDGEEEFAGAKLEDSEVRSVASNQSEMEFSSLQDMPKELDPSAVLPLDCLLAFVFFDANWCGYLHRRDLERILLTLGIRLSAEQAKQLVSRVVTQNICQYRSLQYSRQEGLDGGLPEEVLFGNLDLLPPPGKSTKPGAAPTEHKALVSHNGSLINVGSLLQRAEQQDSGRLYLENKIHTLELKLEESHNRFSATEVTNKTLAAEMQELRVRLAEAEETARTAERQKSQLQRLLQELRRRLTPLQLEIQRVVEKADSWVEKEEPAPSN
Chain of UniProt Q96JB5 (Q96JB5 whole entry, looked up): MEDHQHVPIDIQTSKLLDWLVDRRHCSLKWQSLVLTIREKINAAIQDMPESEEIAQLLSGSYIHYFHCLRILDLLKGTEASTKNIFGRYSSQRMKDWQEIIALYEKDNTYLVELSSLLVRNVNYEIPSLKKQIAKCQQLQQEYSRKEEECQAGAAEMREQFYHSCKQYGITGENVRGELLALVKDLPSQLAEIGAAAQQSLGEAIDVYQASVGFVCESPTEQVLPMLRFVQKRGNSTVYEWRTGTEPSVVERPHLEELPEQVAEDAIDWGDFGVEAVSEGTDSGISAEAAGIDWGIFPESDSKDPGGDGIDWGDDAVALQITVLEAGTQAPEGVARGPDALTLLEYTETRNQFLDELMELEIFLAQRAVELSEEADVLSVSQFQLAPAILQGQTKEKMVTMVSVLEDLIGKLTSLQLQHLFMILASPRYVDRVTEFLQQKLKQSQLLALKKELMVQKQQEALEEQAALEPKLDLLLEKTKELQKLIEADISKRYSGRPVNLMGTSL
Chain of UniProt P20674 (P20674 whole entry, looked up): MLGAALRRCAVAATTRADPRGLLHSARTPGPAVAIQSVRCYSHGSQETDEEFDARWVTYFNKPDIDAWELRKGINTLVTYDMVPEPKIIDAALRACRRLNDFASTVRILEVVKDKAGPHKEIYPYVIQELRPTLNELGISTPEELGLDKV
Chain of UniProt P41208 (P41208 whole entry, looked up): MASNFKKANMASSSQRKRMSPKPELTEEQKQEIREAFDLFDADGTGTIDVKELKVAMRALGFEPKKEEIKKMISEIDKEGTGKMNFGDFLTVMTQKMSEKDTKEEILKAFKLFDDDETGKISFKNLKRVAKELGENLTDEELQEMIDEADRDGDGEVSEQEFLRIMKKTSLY

| Target | log2 fold change |
| --- | --- |
| CD151 (UniProt P48509) | 0.024 (inactive) |
| CBX1 (UniProt P83916) | 0.004 (inactive) |
| CHCHD2 (UniProt Q9Y6H1) | 0.012 (inactive) |
| CCNK isoform 4 (UniProt O75909) | -0.091 (inactive) |
| CBR1 (UniProt P16152) | 0.037 (inactive) |
| CASP2 (UniProt P42575) | 0.065 (inactive) |
| COCH (UniProt O43405) | 0.13 (inactive) |
| CTBS (UniProt Q01459) | -0.002 (inactive) |
| CDKN2AIP (UniProt Q9NXV6) | -0.026 (inactive) |
| CBS (UniProt P35520) | 0.016 (inactive) |
| COMT (UniProt P21964) | -0.022 (inactive) |
| CCDC9 (UniProt Q9Y3X0) | 0.02 (inactive) |
| CHD4 isoform 2 (UniProt Q14839) | -0.039 (inactive) |
| COX5A (UniProt P20674) | 0.024 (inactive) |
| CLCN3 (UniProt P51790) | -0.078 (inactive) |
| C4A (UniProt P0C0L4) | 0 (inactive) |
| CCAR2 isoform 2 (UniProt Q8N163) | -0.088 (inactive) |
| COPS4 (UniProt Q9BT78) | 0.036 (inactive) |

| Target | log2 fold change |
| --- | --- |
| CDK16 isoform 2 (UniProt Q00536) | -0.061 (inactive) |
| COPS3 (UniProt Q9UNS2) | 0.011 (inactive) |
| C4orf33 (UniProt Q8N1A6) | -0.061 (inactive) |
| COPS8 (UniProt Q99627) | 0.043 (inactive) |
| CDK5RAP3 isoform 4 (UniProt Q96JB5) | -0.097 (inactive) |
| CCZ1 (UniProt P86791) | -0.077 (inactive) |
| CSTF2 (UniProt P33240) | -0.031 (inactive) |
| COX6B1 (UniProt P14854) | 0.007 (inactive) |
| CNDP2 (UniProt Q96KP4) | 0.01 (inactive) |
| CPQ (UniProt Q9Y646) | 0.072 (inactive) |
| CA1 (UniProt P00915) | 0.012 (inactive) |
| CNN2 (UniProt Q99439) | -0.052 (inactive) |
| CSNK2A2 (UniProt P19784) | 0.069 (inactive) |
| CNOT2 (UniProt Q9NZN8) | -0.087 (inactive) |
| CRK (UniProt P46108) | -0.011 (inactive) |
| CETN2 (UniProt P41208) | 0.076 (inactive) |
| CPSF1 (UniProt Q10570) | 0.006 (inactive) |
| CSTF3 (UniProt Q12996) | -0.032 (inactive) |
